From the supplement of paper PMC10849652
Targets with a hit are over-represented here; the source holds about 7,900 in all. About 0.6% of all pairs of compound and target were hits.

Assays:
Experiment in all cases: log2 fold change, soluble protein after heating vs DMSO (PISA); higher = thermal stabilisation; K562 cells, 10 uM, 30 min; active = over 0.2 and 3.5 SD of the protein, either way, in both replicates (recomputed)
erlotinib = compound: C#Cc1cccc(Nc2ncnc3cc(OCCOC)c(OCCOC)cc23)c1 [erlotinib]
Procedure, shortened: (§1)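 K562 cells at 2×10^6 cells/mL were given 10 μM compound for 30 min. Aliquots then went through 3 min of heating across 48°C-58°C, were pooled, and were extracted in PBS with 0.5% NP-40 at 4°C, and the supernatant after 21,000xg for 90 min was quantified by TMTpro 16plex LC-MS/MS with channel sums equalised. Thermal stability relative to control samples, from duplicates, is given as log2 fold change.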

[1] = compound: C/C(=N\NC(=O)C1=CC(=CC=C1)S(=O)(=O)N2CCOCC2)/C3=C(C=CC(=C3)Cl)O
Procedure, shortened: as §1

[2] = compound: C1=CC(=C(C=C1Cl)C2=NC3=NC=CN=C3C(=N2)NC4=CC=NC=C4)F
Procedure, shortened: as §1

[3] = compound: C1=CC(=CC=C1C2=NC3=C(N2)C=C(C=C3)C(=O)N)OC4=CC=C(C=C4)Cl
Procedure, shortened: as §1

[4] = compound: C1=CC2=C(C=CC(=C2)/C=C\3/C(=O)NC(=NCC4=CC=CS4)S3)N=C1
Procedure, shortened: as §1

[5] = compound: C1=CC2=NC=CN=C2C=C1/C=C/3\C(=O)NC(=O)S3
Procedure, shortened: as §1

[6] = compound: C1=CC=C(C=C1)C2=NC(=C(N2)C3=CC=NC=C3)C4=CC(=C(C=C4)Cl)O
Procedure, shortened: as §1

[7] = compound: C1=CC=C2C(=C1)C3=NNC4=CC=CC(=C43)C2=O
Procedure, shortened: as §1

[8] = compound: C1CCN(C1)C(=O)NC2=CC=CC(=C2)NC3=NC=C(C(=N3)NCCC4=CN=CN4)Br
Procedure, shortened: as §1

[9] = compound: C1CN(CCC1(CC2=CC=C(C=C2)Cl)N)C3=NC=NC4=C3C=CN4
Procedure, shortened: as §1

Measured: log2 fold change

PMM2 (UniProt O15305)
Sequence of UniProt O15305 (O15305 whole entry, looked up): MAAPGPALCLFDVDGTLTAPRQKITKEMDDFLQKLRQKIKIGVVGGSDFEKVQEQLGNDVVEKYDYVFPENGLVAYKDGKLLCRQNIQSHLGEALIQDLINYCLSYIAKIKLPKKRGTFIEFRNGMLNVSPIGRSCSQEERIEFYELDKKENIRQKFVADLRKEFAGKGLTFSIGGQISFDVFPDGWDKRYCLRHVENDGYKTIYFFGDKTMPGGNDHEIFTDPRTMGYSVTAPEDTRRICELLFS
inactive: erlotinib 0.03 | [1] -0.034 | [2] 0.008 | [3] -0.02 | [4] 0.023 | [5] 0.003 | [6] -0.014 | [7] -0.019 | [8] -0.004 | [9] 0.05

PIP4P1 isoform 2 (UniProt Q86T03)
Sequence of UniProt Q86T03 (Q86T03 whole entry, looked up): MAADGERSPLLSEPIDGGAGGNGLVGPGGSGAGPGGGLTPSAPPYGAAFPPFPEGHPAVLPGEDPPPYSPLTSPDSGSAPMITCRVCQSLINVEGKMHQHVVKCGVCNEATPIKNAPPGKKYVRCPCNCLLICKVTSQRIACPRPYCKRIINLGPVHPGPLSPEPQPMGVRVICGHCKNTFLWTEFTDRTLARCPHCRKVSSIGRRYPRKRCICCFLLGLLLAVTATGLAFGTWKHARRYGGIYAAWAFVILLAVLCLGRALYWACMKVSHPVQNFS
inactive: erlotinib 0.057 | [1] 0.001 | [2] 0.052 | [3] -0.014 | [4] -0.104 | [5] 0.068 | [6] 0.002 | [7] 0.035 | [8] -0.028 | [9] 0.101

PHKG2 (UniProt P15735)
Sequence of UniProt P15735 (P15735 whole entry, looked up): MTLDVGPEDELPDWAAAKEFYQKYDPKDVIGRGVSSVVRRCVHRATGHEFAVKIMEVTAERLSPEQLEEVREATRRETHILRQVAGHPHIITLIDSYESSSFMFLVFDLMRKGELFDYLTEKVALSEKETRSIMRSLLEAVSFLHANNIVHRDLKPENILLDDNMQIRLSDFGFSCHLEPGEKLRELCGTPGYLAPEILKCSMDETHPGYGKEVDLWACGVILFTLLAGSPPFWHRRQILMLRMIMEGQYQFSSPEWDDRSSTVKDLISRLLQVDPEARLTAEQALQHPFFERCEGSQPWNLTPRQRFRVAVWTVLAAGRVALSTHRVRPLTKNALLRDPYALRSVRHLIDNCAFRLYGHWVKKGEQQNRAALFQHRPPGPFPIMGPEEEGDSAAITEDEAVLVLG
inactive: erlotinib -0.067 | [1] -0.078 | [2] 0.021 | [3] -0.003 | [4] -0.055 | [5] -0.113 | [6] 0.034 | [7] 0.076 | [8] -0.159 | [9] 0.029

PPM1G (UniProt O15355)
Sequence of UniProt O15355 (O15355 whole entry, looked up): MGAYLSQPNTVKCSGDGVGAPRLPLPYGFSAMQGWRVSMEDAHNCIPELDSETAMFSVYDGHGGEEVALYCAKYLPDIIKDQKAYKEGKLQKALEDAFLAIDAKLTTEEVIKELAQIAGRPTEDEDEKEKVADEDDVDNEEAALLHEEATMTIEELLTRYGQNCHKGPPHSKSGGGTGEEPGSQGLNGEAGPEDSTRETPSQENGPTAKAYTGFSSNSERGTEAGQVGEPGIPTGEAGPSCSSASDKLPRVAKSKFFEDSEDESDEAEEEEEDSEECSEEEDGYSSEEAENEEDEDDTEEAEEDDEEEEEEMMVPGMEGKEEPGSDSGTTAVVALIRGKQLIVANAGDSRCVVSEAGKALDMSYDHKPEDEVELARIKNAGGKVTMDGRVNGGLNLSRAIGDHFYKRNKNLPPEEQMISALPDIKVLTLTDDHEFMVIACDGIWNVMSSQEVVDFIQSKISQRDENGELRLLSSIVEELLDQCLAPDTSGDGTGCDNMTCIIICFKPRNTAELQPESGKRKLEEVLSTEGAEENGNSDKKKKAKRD
inactive: erlotinib 0.117 | [1] 0.118 | [2] 0.009 | [3] -0.017 | [4] 0.024 | [5] 0.035 | [6] -0.052 | [7] -0.022 | [8] -0.011 | [9] -0.065

PSMB4 (UniProt P28070)
Sequence of UniProt P28070 (P28070 whole entry, looked up): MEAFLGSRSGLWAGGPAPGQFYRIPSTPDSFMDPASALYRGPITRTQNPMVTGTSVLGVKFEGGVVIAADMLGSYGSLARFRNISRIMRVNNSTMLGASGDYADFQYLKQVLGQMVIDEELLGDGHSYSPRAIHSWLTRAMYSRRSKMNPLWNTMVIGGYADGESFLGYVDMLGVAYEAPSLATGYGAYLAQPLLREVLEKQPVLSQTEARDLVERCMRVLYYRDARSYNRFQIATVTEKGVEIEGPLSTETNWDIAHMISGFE
inactive: erlotinib -0.056 | [1] -0.024 | [2] -0.003 | [3] 0.001 | [4] -0.024 | [5] -0.035 | [6] -0.028 | [7] 0.001 | [8] 0.008 | [9] 0.037

PTGFRN (UniProt Q9P2B2)
Sequence of UniProt Q9P2B2 (Q9P2B2 whole entry, looked up): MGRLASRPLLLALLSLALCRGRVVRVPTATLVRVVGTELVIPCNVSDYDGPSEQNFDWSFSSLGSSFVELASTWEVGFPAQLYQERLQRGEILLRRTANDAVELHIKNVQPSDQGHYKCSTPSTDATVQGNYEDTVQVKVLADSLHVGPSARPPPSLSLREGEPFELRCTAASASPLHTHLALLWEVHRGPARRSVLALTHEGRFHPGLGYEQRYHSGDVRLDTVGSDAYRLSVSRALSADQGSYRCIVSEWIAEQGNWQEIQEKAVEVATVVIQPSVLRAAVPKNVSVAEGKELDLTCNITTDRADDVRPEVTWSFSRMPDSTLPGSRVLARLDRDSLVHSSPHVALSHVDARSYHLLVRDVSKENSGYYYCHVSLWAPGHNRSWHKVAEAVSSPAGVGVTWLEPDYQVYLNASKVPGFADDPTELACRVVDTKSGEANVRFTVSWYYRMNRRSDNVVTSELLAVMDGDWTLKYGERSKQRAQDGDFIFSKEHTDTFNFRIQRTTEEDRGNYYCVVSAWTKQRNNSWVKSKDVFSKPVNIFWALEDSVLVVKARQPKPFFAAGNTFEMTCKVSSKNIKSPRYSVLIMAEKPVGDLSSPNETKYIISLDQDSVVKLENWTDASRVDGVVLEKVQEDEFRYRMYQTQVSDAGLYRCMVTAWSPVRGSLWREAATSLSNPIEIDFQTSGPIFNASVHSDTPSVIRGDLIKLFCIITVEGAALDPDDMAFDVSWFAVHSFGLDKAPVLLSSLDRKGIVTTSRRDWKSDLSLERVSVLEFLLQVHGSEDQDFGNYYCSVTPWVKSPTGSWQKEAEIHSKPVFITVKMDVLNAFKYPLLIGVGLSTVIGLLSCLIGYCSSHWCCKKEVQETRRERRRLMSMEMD
inactive: erlotinib 0.019 | [1] -0.006 | [2] 0.021 | [3] 0 | [4] -0.034 | [5] 0.01 | [6] 0.015 | [7] -0.053 | [8] -0.027 | [9] 0.11
